# Assay results: PubChem BioAssay
# The source made the active and inactive calls.
# Experiments:
# [1] = test system: PRMT1 (protein arginine N-methyltransferase 1); test: PRMT1 binders on small-molecule microarrays, primary screen, biochemical, small-molecule microarray, 635 nm fluorescence (AID 1088); details: small-molecule microarray binding, higher = more signal;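 note: binding of Prmt1 protein to compounds spotted on small-molecule microarray slides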
# [2] = yeast growth modulation, basal conditions, primary screen, YJM789 clinical isolate, OD600, 24 h (AID 1089);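 note: growth of clinical yeast isolate S. cerevisiae YJM 789 seeded 1000 cells per well; test concentration not given here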; details: S. cerevisiae YJM789 growth, higher = more signal, called active from +8 up or from −8 down
# [3] = fission yeast growth modulation, primary screen, strain 972, OD600, 24 h, no modulator (AID 1090);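 note: basal condition with compound alone and no growth modifier present; test concentration not given here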; details: S. pombe 972 growth, higher = more signal, called active from +8 up or from −8 down
# [4] = S. cerevisiae growth modulation with rapamycin, primary screen, strain BY4716, OD600, 96 h (AID 1091); details: higher = more signal, called active from +8 up or from −8 down; note: test concentration not given here
# [5] = target: Torsin-1A-interacting protein 2 (Homo sapiens) (UniProt Q8NFQ8); test: LULL1 binders on small-molecule microarray, primary screen, cell lysate, human LULL1 lysate, 635/667 nm fluorescence (AID 1092); details: hLULL1 lysate binding, 635 nm fluorescence, higher = more signal;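 note: probe is lysate of COS7 cells overexpressing human LULL1; score merges per-feature 667 nm fluorescence with signal-to-noise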
# Torsin-1A-interacting protein 2 (Homo sapiens), sequence (Q8NFQ8 whole entry, looked up): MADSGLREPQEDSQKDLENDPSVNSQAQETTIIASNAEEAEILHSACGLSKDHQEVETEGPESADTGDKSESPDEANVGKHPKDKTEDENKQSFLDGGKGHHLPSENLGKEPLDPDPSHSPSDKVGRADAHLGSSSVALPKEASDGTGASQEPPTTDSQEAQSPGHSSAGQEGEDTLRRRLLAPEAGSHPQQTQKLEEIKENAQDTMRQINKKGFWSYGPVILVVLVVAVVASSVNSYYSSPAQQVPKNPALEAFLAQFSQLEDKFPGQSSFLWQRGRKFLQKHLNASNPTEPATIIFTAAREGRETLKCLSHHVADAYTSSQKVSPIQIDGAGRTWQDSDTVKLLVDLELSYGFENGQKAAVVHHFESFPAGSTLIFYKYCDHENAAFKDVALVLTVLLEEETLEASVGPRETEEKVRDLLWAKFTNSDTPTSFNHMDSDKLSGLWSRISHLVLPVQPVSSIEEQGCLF
# [6] = E. coli growth modulation, two-sided OD650, primary screen, E. coli filamentation project, strain DRC41, 24 h (AID 1093); details: OD650, 24 h, higher = more signal, called active from +8 up or from −8 down;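 note: MC1000 strain lacking acrAB efflux and sulA so SOS filamentation is blocked; test concentration not given here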
# [7] = small-molecule microarray binders of probe aLefty2, primary screen, biochemical, biotinylated probe, 635/667 nm fluorescence (AID 1094); details: higher = more signal;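 note: score merges spot fluorescence near 667 nm with spot signal-to-noise ratio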
# [8] = test system: Noggin (protein binding on small-molecule microarray); test: Noggin binders on small-molecule microarray, primary screen, biochemical, 635/667 nm fluorescence (AID 1095); details: 635 nm fluorescence, higher = more signal;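 note: score merges 667 nm feature fluorescence with signal to noise over triplicate slides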
# [9] = target: Neurogenic locus notch homolog protein 3 (Homo sapiens) (UniProt Q9UM47); test: NOTCH3 binders on small-molecule microarray, primary screen, biochemical, 635/667 nm fluorescence (AID 1096); details: NOTCH3 binding, 635 nm fluorescence, higher = more signal
# Neurogenic locus notch homolog protein 3 (Homo sapiens), sequence (Q9UM47 whole entry, looked up): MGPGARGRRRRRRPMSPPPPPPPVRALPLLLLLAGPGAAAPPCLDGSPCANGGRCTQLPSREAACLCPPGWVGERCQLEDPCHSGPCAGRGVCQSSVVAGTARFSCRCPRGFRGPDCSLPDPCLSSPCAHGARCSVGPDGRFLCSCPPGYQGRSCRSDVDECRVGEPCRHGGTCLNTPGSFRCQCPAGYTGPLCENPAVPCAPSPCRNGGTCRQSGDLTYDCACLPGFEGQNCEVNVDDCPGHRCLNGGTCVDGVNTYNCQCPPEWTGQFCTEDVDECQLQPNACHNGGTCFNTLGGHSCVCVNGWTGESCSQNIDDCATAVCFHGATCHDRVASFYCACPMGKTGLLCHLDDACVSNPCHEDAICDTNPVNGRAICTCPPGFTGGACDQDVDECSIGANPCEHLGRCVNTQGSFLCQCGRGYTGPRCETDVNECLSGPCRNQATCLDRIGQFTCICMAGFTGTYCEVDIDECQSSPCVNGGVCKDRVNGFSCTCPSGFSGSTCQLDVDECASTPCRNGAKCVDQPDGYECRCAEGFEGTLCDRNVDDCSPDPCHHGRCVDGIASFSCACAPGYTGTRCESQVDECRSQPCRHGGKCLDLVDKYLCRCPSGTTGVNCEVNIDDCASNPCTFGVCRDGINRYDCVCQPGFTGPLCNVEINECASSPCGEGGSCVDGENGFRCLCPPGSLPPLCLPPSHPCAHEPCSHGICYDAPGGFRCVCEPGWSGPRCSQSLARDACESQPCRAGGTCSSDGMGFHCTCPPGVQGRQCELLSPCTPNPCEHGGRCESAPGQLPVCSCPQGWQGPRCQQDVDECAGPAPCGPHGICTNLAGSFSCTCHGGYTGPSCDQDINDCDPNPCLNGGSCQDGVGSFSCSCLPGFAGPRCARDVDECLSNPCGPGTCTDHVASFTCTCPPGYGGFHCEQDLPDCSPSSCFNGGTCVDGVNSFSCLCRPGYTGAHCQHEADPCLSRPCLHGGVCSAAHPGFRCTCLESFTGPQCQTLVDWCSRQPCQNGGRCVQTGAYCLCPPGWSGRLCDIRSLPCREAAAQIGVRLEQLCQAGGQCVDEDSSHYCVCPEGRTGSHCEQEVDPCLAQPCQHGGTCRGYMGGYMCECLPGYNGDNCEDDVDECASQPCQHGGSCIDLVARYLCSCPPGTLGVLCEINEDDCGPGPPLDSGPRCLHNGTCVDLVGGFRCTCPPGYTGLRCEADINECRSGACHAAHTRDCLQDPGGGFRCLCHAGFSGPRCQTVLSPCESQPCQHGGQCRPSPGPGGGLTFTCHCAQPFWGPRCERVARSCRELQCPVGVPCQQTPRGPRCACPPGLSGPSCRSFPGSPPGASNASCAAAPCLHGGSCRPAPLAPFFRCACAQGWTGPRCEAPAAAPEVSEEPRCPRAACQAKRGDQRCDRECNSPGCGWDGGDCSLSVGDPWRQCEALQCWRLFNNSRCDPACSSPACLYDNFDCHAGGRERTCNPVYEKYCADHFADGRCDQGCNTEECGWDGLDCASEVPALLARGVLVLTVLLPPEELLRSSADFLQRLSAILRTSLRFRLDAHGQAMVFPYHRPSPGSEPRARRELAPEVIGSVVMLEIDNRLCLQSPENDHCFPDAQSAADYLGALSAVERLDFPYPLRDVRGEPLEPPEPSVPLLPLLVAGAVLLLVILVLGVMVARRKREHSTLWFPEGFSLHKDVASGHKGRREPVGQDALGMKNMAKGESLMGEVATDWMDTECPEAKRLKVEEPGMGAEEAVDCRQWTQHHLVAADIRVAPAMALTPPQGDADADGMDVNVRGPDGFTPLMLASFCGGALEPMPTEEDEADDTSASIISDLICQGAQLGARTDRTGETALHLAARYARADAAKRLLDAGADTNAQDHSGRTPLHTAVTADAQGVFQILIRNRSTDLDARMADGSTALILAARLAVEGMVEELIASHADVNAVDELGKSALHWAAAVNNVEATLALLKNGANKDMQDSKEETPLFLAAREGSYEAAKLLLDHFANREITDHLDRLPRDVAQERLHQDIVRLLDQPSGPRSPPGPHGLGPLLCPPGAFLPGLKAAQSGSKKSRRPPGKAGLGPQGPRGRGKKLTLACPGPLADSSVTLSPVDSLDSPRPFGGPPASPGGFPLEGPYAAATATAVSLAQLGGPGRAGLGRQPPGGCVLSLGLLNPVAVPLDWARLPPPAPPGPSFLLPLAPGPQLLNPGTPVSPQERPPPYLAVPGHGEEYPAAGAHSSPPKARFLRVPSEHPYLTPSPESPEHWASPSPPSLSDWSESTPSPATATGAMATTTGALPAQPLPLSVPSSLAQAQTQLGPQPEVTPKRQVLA
# [10] = small-molecule microarray binders of probe aEGFR, primary screen, biochemical, biotinylated probe, 635/667 nm fluorescence (AID 1097); details: higher = more signal;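 note: probe is a biotinylated anti-EGFR antibody binding compounds printed on slides; score combines fluorescence near 667 nm and signal to noise of each spot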
SMILES,composite z-score [1],z-score [2],z-score [3],z-score [4],composite z-score [5],z-score [6],composite z-score [7],composite z-score [8],composite z-score [9],composite z-score [10]
NC(=O)NCC#Cc1ccc2c(c1)[C@]1(C(=O)N2)[C@H](c2ccc(O)cc2)N2[C@H](c3ccccc3)[C@H](c3ccccc3)OC(=O)[C@H]2[C@@H]1C(=O)NC[C@H](O)c1ccccc1,-0.0161,-0.195 (inactive),0.207 (inactive),-0.0001 (inactive),-0.383,0.821 (inactive),-0.0435,-2.14,-0.91,-0.276
COC(=O)c1ccc(OC)c(/C=C\CC(CCc2ccccc2)OC(=O)c2ccncc2)c1 (stereo not given),-0.0105,-0.272 (inactive),-1.34 (inactive),3.39 (inactive),0.673,0.162 (inactive),0.0224,1.88,-0.169,-0.195
OCc1ccc(-c2cc[n+](Cc3cccc(OC(F)(F)F)c3)cc2)cc1,1.26,-1.54 (inactive),-19.5 (active),5.75 (inactive),1.99,0.261 (inactive),0.353,0.876,1.05,-0.0016
O=C1N(CCS(=O)(=O)c2ccccc2)Cc2ccccc2C[C@@]12COC(c1ccc(OCCCO)cc1)=N2,1.54,0.978 (inactive),0.381 (inactive),3.45 (inactive),3.04,0.937 (inactive),0.686,0.982,1.04,0.285
Cc1ccccc1C(O)C1C=CC2C(=O)N(C)C(=O)C2N1Nc1ccc([N+](=O)[O-])cc1[N+](=O)[O-] (stereo not given),1.56,0.426 (inactive),0.73 (inactive),0.969 (inactive),3.45,-1.24 (inactive),0.25,0.17,1.08,0.0801
COC(=O)C(CC#Cc1ccc2c(c1)[C@]1(C(=O)N2)[C@H](c2ccccc2OCCO)N2[C@H](c3ccccc3)[C@H](c3ccccc3)OC(=O)[C@H]2[C@@H]1C(=O)Nc1nc2ccccc2s1)C(=O)OC,1.52,2.11 (inactive),1.03 (inactive),1.36 (inactive),2.93,-0.724 (inactive),-0.0699,1.24,1.15,-0.0688
CN(C)C(=O)[C@@]1(CCC(=O)OC(C)(C)C)N=C(c2ccc(OCCCO)cc2)O[C@H]1c1ccccc1N=[N+]=[N-],1.54,0.82 (inactive),0.217 (inactive),0.701 (inactive),3.82,-0.0123 (inactive),0.126,1.09,1.09,0.101
CCCC=C(CCC)[C@@H](NS(=O)(=O)CC)c1ccccc1,1.17,0.472 (inactive),1.22 (inactive),0.565 (inactive),2.57,-0.66 (inactive),0.195,0.222,1.16,0.0093
CC(C)CN1C(=O)[C@@]2(Cc3ccccc31)c1ccccc1C(=O)N(Cc1ccccc1)[C@H]2c1ccc(CO)cc1,-0.594,-0.0832 (inactive),-0.519 (inactive),-1.46 (inactive),0.771,-0.336 (inactive),-0.131,-0.34,-0.395,-0.348
CC(C)(C)OC(=O)CC[C@]1(C(=O)O)COC(c2ccc(OCCCO)cc2)=N1,-1.22,0.923 (inactive),0.179 (inactive),0.197 (inactive),1.29,-0.079 (inactive),0.12,-1.09,-0.463,-0.0575
O=C1c2ccccc2[C@](Cc2ccccc2I)(C(=O)NCC(F)(F)F)[C@H](c2ccc(CO)cc2)N1Cc1ccccc1,1.55,-0.943 (inactive),-0.732 (inactive),-0.666 (inactive),2.45,0.29 (inactive),-0.0907,0.444,1.16,-0.0679
CC(C)N1C(=O)c2ccccc2[C@](C)(C(=O)O)[C@@H]1c1ccc(CO)cc1,-0.0681,-0.0219 (inactive),-0.751 (inactive),-1.16 (inactive),1.32,-0.156 (inactive),-0.0395,-0.615,-0.356,-0.256
CN(C)C(=O)[C@]1(Cc2ccccc2N=[N+]=[N-])N=C(c2ccc(OCCCO)cc2)O[C@@H]1c1ccccc1CN=[N+]=[N-],1.5,-2.13 (inactive),-0.393 (inactive),0.545 (inactive),3.51,0.35 (inactive),0.0262,0.821,1.02,-0.0509
Cc1ccc(S[C@]2(C(=O)O)CC(=O)N(Cc3ccccc3C(F)(F)F)[C@@H]2c2ccc(CO)cc2)cc1,0.667,0.517 (inactive),0.13 (inactive),0.124 (inactive),1.87,0.301 (inactive),-0.0732,-1.06,-1.34,-0.225
C=C[C@@H](O)[C@H]1CC(c2ccccc2)=NO1,-0.425,-0.347 (inactive),-0.954 (inactive),-0.657 (inactive),-0.141,1.13 (inactive),-0.0339,-0.174,-0.872,-0.0844
COc1ccc([Si](C)(C)[C@@H]2[C@@H](CC(=O)N3Cc4ccccc4C[C@H]3CO)O[C@]3(C(=O)N(Cc4cccc(N5CCCCC5=O)c4)c4ccccc43)[C@H]2C)cc1,1.55,0.318 (inactive),1.41 (inactive),2.4 (inactive),1.79,0.73 (inactive),-0.0878,1.41,1.07,-0.0356
Cc1ccc(-c2cccc(=O)o2)cc1,-0.0072,-1.91 (inactive),-1.56 (inactive),1 (inactive),-0.606,0.0307 (inactive),-0.183,-0.175,-0.312,-0.105
C=CC[C@]1(C(=O)N2CCOCC2)N=C(c2ccc(OCCCO)cc2)O[C@H]1c1ccccc1CN=[N+]=[N-],1.53,-0.819 (inactive),-1.63 (inactive),-0.119 (inactive),3.49,0.191 (inactive),0.0503,1.57,1.05,-0.0111
CN(C)CCCN1C(=O)[C@@]2(Cc3ccccc31)c1ccccc1C(=O)N(Cc1ccccc1)[C@H]2c1ccc(CO)cc1,1.12,-0.0782 (inactive),-1.35 (inactive),-1.85 (inactive),-0.42,-1.42 (inactive),-0.171,0.542,0.204,-0.184
CC1CC/C=C\[C@H]2OC34C=CCN(Cc5ccccc5)C(=O)[C@H]3N(CCO)C(=O)[C@@H]4C2C(=O)O1 (stereo not given in full),0.205,-0.404 (inactive),-0.791 (inactive),0.285 (inactive),1.27,1.36 (inactive),-0.0042,-0.585,-0.127,-0.113
C=CCNC(=O)[C@@H]1[C@H]2C(=O)O[C@H](c3ccccc3)[C@H](c3ccccc3)N2[C@H](c2ccc(O)cc2)[C@@]12C(=O)Nc1ccc(C#CCCO)cc12,-0.36,-0.328 (inactive),-0.397 (inactive),-0.301 (inactive),2.17,2.31 (inactive),-0.259,-1.2,-0.261,-0.261
COc1ccc(C(=O)Nc2ccc(CN3C(=O)[C@@]4(O[C@@H](CC(=O)N5Cc6ccccc6C[C@H]5CO)[C@H]([Si](C)(C)c5ccc(OC)cc5)[C@H]4C)c4ccccc43)cc2)cc1,1.51,-1.8 (inactive),0.821 (inactive),1.87 (inactive),1.92,0.265 (inactive),-0.215,1.61,1.13,-0.0961
COC(=O)[C@]1(Cc2ccccc2CN=[N+]=[N-])N=C(c2ccc(OCCCO)cc2)O[C@@H]1c1ccccc1,-0.985,0.697 (inactive),-1.55 (inactive),35.3 (active),0.475,0.437 (inactive),0.17,-0.586,-0.601,-0.257
COCCOC(=O)N1C(=O)[C@@]2(c3cc(C#CC4(O)CCCCCC4)ccc31)[C@H](C(=O)N1CCN(c3ncccn3)CC1)[C@H]1C(=O)O[C@H](c3ccccc3)[C@H](c3ccccc3)N1[C@@H]2c1ccc(O)cc1,1.47,1.79 (inactive),-0.885 (inactive),2.83 (inactive),2.54,1.31 (inactive),-0.172,0.287,0.546,-0.158
C=CCOC(=O)[C@@H]1[C@H]2C(=O)O[C@H](c3ccccc3)[C@H](c3ccccc3)N2[C@H](c2ccc(OCCOC(=O)[C@@H]3C[C@@H]4C(=O)N[C@@H](CCCCNC(C)=O)C(=O)N4[C@@H]3c3ccc(O)cc3)cc2)[C@@]12C(=O)Nc1ccc(I)cc12,1.54,0.0797 (inactive),0.994 (inactive),2.96 (inactive),2.15,-0.101 (inactive),-0.0248,1.42,1.13,0.15
O=C1NC(=O)C2C1C=CC(C(O)c1ccc3c(c1)OCO3)N2Nc1ccc(Cl)cc1Cl (stereo not given),0.0405,-3.53 (inactive),-0.462 (inactive),0.142 (inactive),2.94,-1.14 (inactive),0.15,0.132,0.361,-0.108
